Results on 40 compounds are retold here after PubChem BioAssay (NCATS).

Results filed as inconclusive are left out. Where a call stands in place of a potency, no number is given. Active and inactive are the calls of the source. Calls follow the shape of the dose curve; as a rule, active = well fitted inhibition curve with a large enough effect; inconclusive = small, poorly fitted or top-dose-only effect; inactive = flat fitted curve, though single readings scatter.

Sequence of Calcium and integrin-binding protein 1 (Homo sapiens) (Q99828 whole entry, looked up): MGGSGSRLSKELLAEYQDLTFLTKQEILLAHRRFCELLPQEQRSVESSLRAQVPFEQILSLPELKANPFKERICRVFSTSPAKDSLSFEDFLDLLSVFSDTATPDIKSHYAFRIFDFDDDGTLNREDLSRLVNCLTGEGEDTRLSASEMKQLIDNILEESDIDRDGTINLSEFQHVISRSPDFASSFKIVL

This test deals with Calcium and integrin-binding protein 1 (Homo sapiens) (UniProt Q99828). Description: Primary qHTS for Identification of Calcium Integrin Binding Protein 1 (CIB1) Competitor (AID 1508620).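 Also: GST tagged CIB1 binding a fluorescein labelled alphaIIb integrin peptide tracer; top concentration of the series differs between compounds.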 Particulars: CIB1-GST / FITC-alphaIIb peptide fluorescence polarization; series mostly up to 114 µM. In short, it runs like this:
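CIB1-GST (1 uM final) and compound incubated 15 min at room temperature before adding FITC-alphaIIb peptide tracer (100 nM final). Competition for binding read by fluorescence polarization (ex 480, em 540) after another 15 min at room temperature.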
Background: qHTS replaces the single test concentration by a dilution series.
With `O=C(Nc1ccc(-c2nc3ccccc3[nH]2)cc1)c1ccc(-c2ccccc2)cc1`, the Potency entry is “inactive”.
The result for `Cc1cc(C)n2ncc(C(=O)Nc3ccccc3Sc3ccccc3)c2n1` reads “inactive”.
Turning to `CSc1ccccc1-c1ccc(Nc2nc(-c3ccncc3)nc3ccccc23)cc1F`, the Potency result is “inactive”.
The result for `Cc1ccnc(C(=S)N2CCN(c3cccc(C(F)(F)F)c3)CC2)c1` reads “inactive”; that for `O=C(CNC(=O)c1ccccc1)N[C@@H](C(=O)Nc1cc(C(F)(F)F)ccc1Cl)c1ccccc1`, “inactive”; that for `CN(Cc1ccco1)c1ncnc2ccc(-c3ccc4c(ccn4C)c3)cc12`, “inactive”.
On to `COc1ccc(CN(Cc2ccccc2)S(=O)(=O)c2ccccc2)cc1COc1ccc(NC(C)=O)cc1`, for which the Potency entry was “inactive”.
Next, `N#Cc1c(-c2ccc(-c3ccccc3)cc2)no[n+]1[O-]`: “inactive”; `O=C(Nc1ccc2ccccc2c1)Nc1nnc(-c2ccc(Cl)cc2Cl)s1`: “inactive”; `Fc1cc(Nc2nc(-c3ccncc3)nc3ccccc23)ccc1-c1cccc(OC(F)F)c1`: “inactive”.
Turning to `CN(C)c1cccc(-c2cc(N3CCC(C(N)=O)CC3)ncn2)c1`, the Potency result was “inactive”.
Take `CCOC(=O)c1ccc(-c2ccc3ncnc(NCc4ncc[nH]4)c3c2)o1`: the Potency entry was “inactive”.
The result for `O=C(CSc1nnc(-c2cccc([S+](=O)([O-])N3CCCC3)c2)n1-c1ccccc1)Nc1cccc(F)c1` reads “inactive”.
For the compound `Nc1ccc2c(c1)C(=O)NS2(=O)=O`, the Potency entry was “inactive”.
In the case of `O=S(=O)(c1ccsc1)N1CCN(c2nc(-c3cccs3)nc3ccccc23)CC1`, the Potency result was “inactive”.
With `O=C(Nc1cc(C(F)(F)F)cc(C(F)(F)F)c1)Nc1nnc(-c2ccncc2)s1`, the Potency result is “inactive”.
The result for `COc1ccccc1-c1nc(NCc2ccc(-c3cccnc3)cc2)c2ccccc2n1` reads “inactive”.
The result for `CC(=O)Nc1sc2c(c1-c1ccc(-c3nn[nH]n3)cc1)CCNC2` reads “inactive”; that for `Cc1cc(N[S+](=O)([O-])c2cc3c(cc2Cl)CCC(=O)N3)ccc1Cl`, “inactive”; that for `O=C(O)c1ccc2c(c1)C(=O)N([C@H](Cc1cccc3ccccc13)C(=O)O)C2=O`, “inactive”.
`Cc1cc(NS(=O)(=O)c2ccc(NC(=O)C(C)(C)c3ccc(Cl)c(Cl)c3)cc2)no1`: the Potency result was “inactive”.
For `O=C1CCc2cc(S(=O)(=O)Nc3cccc(F)c3)ccc2N1`, the Potency entry was “inactive”.
In the case of `COc1ccc(NC(=O)c2cnn3c(C)cc(C)nc23)cc1`, the Potency result was “inactive”.
The result for `Cn1ccc2cc(-c3csc(N4CCC(C(N)=O)CC4)n3)ccc21` reads “inactive”.
Take `O=C1CN(S(=O)(=O)c2c(F)cccc2F)CCN1S(=O)(=O)c1ccc2c(c1)OCCO2`: the Potency entry is “inactive”.
The result for `COc1cc(NC(=S)N2CCN(c3cccc(C(F)(F)F)c3)CC2)nc2ccccc12` reads “inactive”; that for `COc1ccc(C2C3=C(N=CN(CCN4CCOCC4)C3N)Oc3ccccc32)cc1OC` (stereo not given), “inactive”.
For the compound `O=C(NCc1ccc(F)cc1)n1cc(P(=S)(c2ccccc2)c2ccccc2)c2ccccc21`, the Potency result is “inactive”.
Consider `O=C(O)c1cccc(-n2cccc2/C=C2/C(=O)N(Cc3ccc(F)cc3)C(=O)N2Cc2ccc(F)cc2)c1`, for which the Potency result is “inactive”.
The result for `COc1cccc(CNc2ccc(S(=O)(=O)Nc3ncccn3)cc2)c1O` reads “inactive”; that for `FC(F)(F)c1ccccc1-c1nc(NCC23CC4CC(CC(C4)C2)C3)c2ccccc2n1`, “inactive”.
For the compound `CC(C)(C)OC(=O)Nc1ncnc2c1C(c1ccccc1)c1c(ccc3ccccc13)O2` (stereo not given), the Potency entry is “inactive”.
The result for `Cc1cc(C)nc(NC(=S)N2CCN(c3cccc(S(C)=O)c3)CC2)c1` (stereo not given) reads “inactive”.
The result for `S=C(Nc1cc(Cl)ccn1)N1CCN(c2ccc3ccccc3n2)CC1` reads “inactive”; that for `COc1ccc(C2=Nn3c(nnc3-c3ccccc3O)SC2)cc1OC`, “inactive”; that for `COc1ccc2c(c1)Oc1ncn(CCN3CCOCC3)c(=N)c1C2c1ccc(OC)c(OC)c1` (stereo not given), “inactive”.
Next, `Cc1ccc(C)c(OC2=NS(=O)(=O)c3ccccc32)c1`: “inactive”; `Cc1ccnc(NC(=S)N2CCN(c3cc(Cl)cc(Cl)c3)CC2)c1`: “inactive”.
With `C[C@H]1CN(S(=O)(=O)c2ccc3c(c2)OCCO3)CCN1S(=O)(=O)c1c(F)cccc1F`, the Potency entry was “inactive”.
For the compound `Cn1nnnc1Sc1ncnc2scc(-c3cc4ccccc4o3)c12`, the Potency entry is “inactive”.
